Results: PubChem BioAssay

Assay: NFkB reporter suppression in cystic fibrosis bronchial cells – cell-based, uHTS hits, panel, cytotoxicity readout, dose response (AID 624344)
Conditions: CF bronchial epithelial cells, PAF-induced NFkB reporter inhibition, with PAF, run 1; at 79 µM (top of the series) unless noted

Compound	inhibition
Cc1nnc(NC(=O)Nc2ccc(Cl)c(Cl)c2)s1	91.7%
Cc1ccc2occ(/C=N/NC(=O)c3ccccc3C)c(=O)c2c1	102%
COc1ccc(-c2cn[nH]c2-c2ccc(OC)cc2)cc1	104%
Brc1ccc2ncnc(NCc3cccnc3)c2c1	105%

Assay: as above
Conditions: CF bronchial epithelial cells, PAF-induced NFkB reporter inhibition, with PAF, run 2; at 79 µM (top of the series) unless noted

Compound	inhibition
Cc1nnc(NC(=O)Nc2ccc(Cl)c(Cl)c2)s1	87.1%
Cc1ccc2occ(/C=N/NC(=O)c3ccccc3C)c(=O)c2c1	110%
COc1ccc(-c2cn[nH]c2-c2ccc(OC)cc2)cc1	104%
Brc1ccc2ncnc(NCc3cccnc3)c2c1	94.9%
